Data published in PMC4336329 (PLoS ONE, 2015).
The whole screen tested about 310,000 compounds, of which about 14,000 (4.5%) showed an effect of 50% or more. Effects have a minus sign here. The sample holds strong results, similar compounds and a random draw of the others, so the mix is not that of the screen.

The molecules below were run against human ether-à-go-go-related gene (hERG) potassium channel (human, UniProt Q12809) (assay: primary screen, population patch clamp on CHO cells stably expressing hERG; higher = less effect of the substance).
Chain of human ether-à-go-go-related gene (hERG) potassium channel (Q12809 whole entry, looked up): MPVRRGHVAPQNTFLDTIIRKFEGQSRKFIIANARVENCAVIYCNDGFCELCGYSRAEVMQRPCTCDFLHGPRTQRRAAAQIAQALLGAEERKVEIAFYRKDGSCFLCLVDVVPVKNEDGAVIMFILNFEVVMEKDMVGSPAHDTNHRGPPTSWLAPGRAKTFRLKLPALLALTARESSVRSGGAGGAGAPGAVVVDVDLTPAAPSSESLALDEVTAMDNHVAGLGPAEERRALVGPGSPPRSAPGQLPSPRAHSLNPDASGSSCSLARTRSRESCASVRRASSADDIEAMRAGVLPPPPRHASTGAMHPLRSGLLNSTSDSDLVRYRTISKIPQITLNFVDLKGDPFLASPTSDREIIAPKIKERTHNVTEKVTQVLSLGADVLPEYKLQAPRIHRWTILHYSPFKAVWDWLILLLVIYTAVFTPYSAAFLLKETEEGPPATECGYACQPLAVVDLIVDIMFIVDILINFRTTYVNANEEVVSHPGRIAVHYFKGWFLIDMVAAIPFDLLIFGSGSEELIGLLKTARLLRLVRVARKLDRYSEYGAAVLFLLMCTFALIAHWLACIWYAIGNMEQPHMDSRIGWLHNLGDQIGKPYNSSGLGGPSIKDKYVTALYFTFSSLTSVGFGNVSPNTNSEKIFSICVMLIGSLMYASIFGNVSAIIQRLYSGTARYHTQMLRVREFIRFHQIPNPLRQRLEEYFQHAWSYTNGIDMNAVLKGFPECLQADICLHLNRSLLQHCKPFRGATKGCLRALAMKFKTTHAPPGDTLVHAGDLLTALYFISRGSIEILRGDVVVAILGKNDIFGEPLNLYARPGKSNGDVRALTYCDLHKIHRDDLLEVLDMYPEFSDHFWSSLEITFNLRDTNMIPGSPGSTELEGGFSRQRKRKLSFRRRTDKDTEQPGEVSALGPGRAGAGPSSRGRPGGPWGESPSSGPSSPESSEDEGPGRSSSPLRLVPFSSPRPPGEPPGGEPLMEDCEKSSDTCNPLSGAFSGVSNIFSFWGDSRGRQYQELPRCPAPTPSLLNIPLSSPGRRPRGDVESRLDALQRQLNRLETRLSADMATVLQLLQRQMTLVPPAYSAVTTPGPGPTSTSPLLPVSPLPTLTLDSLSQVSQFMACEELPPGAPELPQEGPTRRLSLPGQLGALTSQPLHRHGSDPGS
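Further: peak tail current of the secondary pulse compared with the same well before compound.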

SMILES | hERG current change (%, negative = inhibition) at 10uM
COc1cccc(OC)c1OCCN1CCN(C(=O)c2ccco2)CC1.Cl | -16.2%
Cc1cn(C)c(=O)n(C)c1=O | 4.46%
COc1ccc(NC(=O)C(=O)NCC(c2ccco2)N2CCc3ccccc3C2)cc1 (stereo not shown) | -23.5%
Cc1ccc(-n2cc(CN3CCC(O)(c4ccccn4)CC3)c(-c3ccc(F)cc3)n2)cc1 | -56.7%
CC(=O)N1c2ccccc2NC2=C(C(=O)CCC2)C1c1cccnc1 (stereo not shown) | 4.51%
O=C(CNc1cccc(C(F)(F)F)c1)Nc1cccc(S(=O)(=O)N2CCCC2)c1 | -6.44%
CC(C)(C)NC(=O)CCN(/N=C/c1ccccc1F)C1=NS(=O)(=O)c2ccccc21 | 15.7%
CCc1ccc(S(=O)(=O)NCc2cn3ccccc3n2)s1 | -11%
CCn1c(SCC#N)nc2c(c1=O)C1(CCCC1)Cc1ccccc1-2 | 2.38%
CN1CCN(CC(=O)Nc2c(C#N)cnn2-c2ccccc2)CC1 | 12.1%
CC(C(=O)Nc1ccc(Cl)cc1)N(C)Cc1cccs1 (stereo not shown) | -15%
FC(F)(F)c1ccc(CNCCc2ccc3c(c2)OCO3)cc1.O=C(O)C(=O)O | -60.3%
CCc1nc2ccc(C(=O)NCCCN3CCN(c4ccccc4F)CC3)cc2nc1CC | -49.8%
COc1ccccc1C(CNC(=O)c1ccc(NS(=O)(=O)c2ccc(F)c(C)c2)cc1)N1CCCC1 (stereo not shown) | -58.1%
C#Cc1cccc(C(=O)N2CCCC(C(=O)c3ccc(OC)cc3C)C2)c1 (stereo not shown) | -6.8%
Cc1ccc(-c2cccc(CN3CCN(C(C)C)C(CCO)C3)c2)o1 (stereo not shown) | 13.4%
COC(=O)N/N=C\c1ccc(OC/C=C/c2ccccc2)c(OC)c1 | 6.04%
CCN1CCN(c2cc(C)c3cc(NC(=O)c4ccc(C)c(C)c4)ccc3n2)CC1 | -43.3%
Cc1ccc(S(=O)(=O)N2CCCCC2)cc1NC(=O)CCc1nc2ccccc2c(=O)[nH]1 | -24.3%
COc1ccc2cc(N=Cc3nc(-c4ccc(C)cc4)oc3O)cnc2c1 | 1.84%
CCc1nc2sc3c(c2c(=O)n1N)CC(C)(C)OC3 | 7.31%
O=C(c1cccc(S(=O)(=O)N2CCOCC2)c1)N(CCc1ccccc1)Cc1ccccc1 | -55.4%
Cc1ccc(S(=O)(=O)N2C(=O)/C(=C3\SC(=S)NC3=O)c3ccccc32)cc1 | 10%
COc1ccc(CNC(=S)Nc2ccc3nc(N4CCOCC4)cc(C)c3c2)cc1 | -24%
CCC(=O)c1ccc(N2CCN(C(=O)c3ccccc3)CC2)c(F)c1 | -70.1%
COc1ccccc1N1CCN(C2CCC(C)CC2)CC1 (stereo not shown) | 4.87%
CCCCCn1c(CN2CCN(c3cccc(Cl)c3)CC2)nc2c1c(=O)[nH]c(=O)n2C | -63.3%
CNC(=S)NC1CC2CCCC(C1)N2Cc1ccccc1OC (stereo not shown) | -10.1%

SMILES | hERG current change (%, negative = inhibition) at 10uM
CC(C)CCNC(=O)c1ccc(Cl)c(N)c1 | 18.9%
CCOC(=O)C1(Cc2ccccc2)CCN(Cc2csc(C(C)=O)c2)CC1 | -24.2%
C/C(=N\NC(=O)c1ccc(CN2CCOCC2)cc1)c1cccc([N+](=O)[O-])c1 | -19.5%
CCOc1ccc(S(=O)(=O)N(C)c2ccc(OCC(=O)NCc3cccnc3)cc2)cc1 | -21.5%
Cl.O=C(c1ccco1)N1CCN(CCCCOc2ccc(F)cc2)CC1 | -74.4%
Cc1cc(C)c2c(CN3CCN(C)CC3)cc(=O)oc2c1 | -73.3%
O=C(Nc1ccc(F)cc1)c1ccc2c(=O)n3c(nc2c1)CCCCC3 | -51.8%
C/C=C(\C)C(=O)NCCN1C2=NC[C@H](C)N2C[C@@H]1Cc1ccc(OC)cc1 | -4.7%
Cc1ccc(N(CC2CO2)S(=O)(=O)c2ccc(C)cc2)cc1 (stereo not shown) | -5.18%
COc1ccc(CCNC(=O)c2ccc3nc(-c4ccco4)c(-c4ccco4)nc3c2)cc1OC | -0.346%
CC(=O)Nc1cccc(NC(=O)CSc2nc(=O)n(CCCN3CCOCC3)c3c2CCC3)c1 | 0.499%
CCn1cc(/C=C(\NC(=O)c2ccccc2OC)C(=O)NCCCN2CCOCC2)c2ccccc21 | -7.61%
Cc1cccc(-c2nnc(SCC(=O)Nc3cc(C)on3)n2C)c1 | 1.68%
O=C(CCCSc1nc2ccccc2[nH]1)NCc1ccc(Cl)cc1 | -62.3%
O=C(CSc1nc2ccccc2s1)Nc1ncccn1 | 13.4%
COc1ccc(SC[C@H](CC(C)C)N2CCN(C)CCC2=O)cc1 | -36.3%
CC(C)NC(=O)C1CCCN(c2nnc(-n3cccc3)s2)C1 (stereo not shown) | -16.4%
Cc1ccc(C(=O)Nc2cccc(C(F)(F)F)c2)cc1NC(=O)c1nccn1C | 1.96%
Cc1cc(C)c2c(CN3CCOCC3)cc(=O)oc2c1 | -7.28%
O=C(NC1CC2CCCC(C1)N2Cc1ccccc1)C1CCCCC1 (stereo not shown) | -25.2%
Cl.Nc1ccc2c(c1)OCCOCCOCCOCCOCCO2 | -33.5%
CCCCN1C(N)=NC[C@@H]1C(C)O (stereo partly shown) | 15.9%
C=CCc1c(C)nc(SC)nc1Nc1ccc(C)cc1 | -14.3%
C#CCn1cnc2c(cnn2-c2ccc(C)c(C)c2)c1=O | 3.21%
CC1(C)c2cc(O)ccc2OC1N1CCOCC1 (stereo not shown) | 13.6%
O=C(Nc1ccc2c(c1)OCO2)C1CCN(C(=O)c2ccc([N+](=O)[O-])cc2)CC1 | -84.2%
Cc1cc(/C=C(\C#N)C(=O)NCCc2c[nH]c3ccccc23)c(C)n1C | 3.85%
